Bioassay records from PubChem.
This is one part of a sample in which hits are shown more often than they occur.
DT40 TDP1 CPT: qHTS for Inhibitors of human tyrosyl-DNA phosphodiesterase 1 (TDP1): qHTS in cells in presence of CPT; AID 686979, 2013; 420,000 tested, 12% active; Potency, µM (series often up to 46.2 µM), without a hit: at the top dose activity change, negative = growth inhibition, usual class: inhibitors; chicken DT40 Tdp1-/-;hTDP1 cells + 20 nM CPT, ATP luminescence, 48 h; also: potency is read from the fitted curve at half-maximal effect; nearly all actives have a fitted effect of over 55% in size
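Cell growth measured by CellTiter-Glo luminescence after a minimum 48 h, 37 C compound exposure with 20 nM CPT in Tdp1-knockout DT40 cells stably expressing hTDP1, seeded 400/well; qHTS titration format.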
DT40 TDP1 no CPT: qHTS for Inhibitors of human tyrosyl-DNA phosphodiesterase 1 (TDP1): qHTS in cells in absence of CPT | DT40 Tdp1-/- hTDP1 cells, no CPT, ATP luminescence, 48 h | 420,000 tested, 15% active | Potency, µM (top dose mostly 46.2 µM), for inactives: top-dose activity change, negative = growth inhibition, actives largely listed as inhibitors; also: potency is read from the fitted curve at half-maximal effect; nearly all actives have a fitted effect of over 55% in size
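Seeded 400 DT40-hTDP1 cells/well (vehicle DMSO, no 20 nM CPT); pinned compounds; ≥48 hr at 37 °C; CellTiter-Glo luminescence as viability measure.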
HT1080-NT tox: qHTS for induction of synthetic lethality in tumor cells producing 2HG: qHTS for the HT-1080-NT fibrosarcoma cell line. HT-1080-NT fibrosarcoma viability, CellTiter-Glo ATP luminescence, 48 h. Potency, µM (top dose mostly 46.1 µM), inactives show top-dose activity, negative = less viability, hits mostly cytotoxic. 360,000 tested, 1.6% active. AID 686970, 2013;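 also: NT is the 2HG producing partner of a matched IDH1 knockdown line; potency is read from the fitted curve at half-maximal effect; 0% = DMSO-treated cells and -100% = media-only wells without cells; nearly all actives have a fitted effect of over 55% in size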
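A 48-hour cytotoxicity screen used HT-1080-NT cells plated 2 hours before compound delivery. ATP-based CellTiter-Glo luminescence measured viability, normalized to DMSO and no-cell controls.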
IL-1B inflam inh: qHTS for Inhibitors of Inflammasome Signaling: IL-1-beta AlphaLISA Primary Screen | THP-1 LPS/ATP IL-1B secretion, AlphaLISA, 16 h; active compounds read low | activity change, % at 57.5 µM | 360,000 tested, 4.7% active; in the data active = activity change below about -50%; inconclusive = mostly about -30% to -49%
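THP-1 cells pretreated 1 hr with compounds (up to 57.5 uM final), then stimulated with LPS (250 ng/mL final) plus ATP (1.25 mM final); secreted IL-1B measured by AlphaLISA after 16 hr, decreased signal indicating inhibition.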
HT1080 IDH1KD tx: qHTS for induction of synthetic lethality in tumor cells producing 2HG: qHTS for the HT-1080-IDH1KD cell line; 360,000 tested, 2% active; HT-1080 IDH1 knockdown viability, ATP luminescence, 48 h; Potency, µM (highest dose often 46.1 µM), for inactives: top-dose activity, negative = toxicity, most hits filed as cytotoxic;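 also: potency is read from the fitted curve at half-maximal effect; 0% = DMSO wells and -100% = cell-free medium wells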
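HT-1080-IDH1KD cells (IDH1 knocked down), 750/well in RPMI with 5% FBS, treated with compound 48 h at 37 degrees C. Viability by CellTiter-Glo luminescence, normalised to DMSO and no-cell wells; concentration-response curves classed.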
12-LOX inh: Primary qHTS assay for inhibitors of human arachidonate 12S-lipoxygenase (ALOX12): Round 2 | purified 12hLO, xylenol orange hydroperoxide absorbance | Potency, µM (series often up to 108 µM), inactives show at the top dose activity change, negative = inhibition, usual class: inhibitors | Polyunsaturated fatty acid lipoxygenase ALOX12 (Homo sapiens), P18054 | 580,000 tested, 1.1% active; also: potency is read from the fitted curve at half-maximal effect
Target sequence (P18054 whole entry, looked up): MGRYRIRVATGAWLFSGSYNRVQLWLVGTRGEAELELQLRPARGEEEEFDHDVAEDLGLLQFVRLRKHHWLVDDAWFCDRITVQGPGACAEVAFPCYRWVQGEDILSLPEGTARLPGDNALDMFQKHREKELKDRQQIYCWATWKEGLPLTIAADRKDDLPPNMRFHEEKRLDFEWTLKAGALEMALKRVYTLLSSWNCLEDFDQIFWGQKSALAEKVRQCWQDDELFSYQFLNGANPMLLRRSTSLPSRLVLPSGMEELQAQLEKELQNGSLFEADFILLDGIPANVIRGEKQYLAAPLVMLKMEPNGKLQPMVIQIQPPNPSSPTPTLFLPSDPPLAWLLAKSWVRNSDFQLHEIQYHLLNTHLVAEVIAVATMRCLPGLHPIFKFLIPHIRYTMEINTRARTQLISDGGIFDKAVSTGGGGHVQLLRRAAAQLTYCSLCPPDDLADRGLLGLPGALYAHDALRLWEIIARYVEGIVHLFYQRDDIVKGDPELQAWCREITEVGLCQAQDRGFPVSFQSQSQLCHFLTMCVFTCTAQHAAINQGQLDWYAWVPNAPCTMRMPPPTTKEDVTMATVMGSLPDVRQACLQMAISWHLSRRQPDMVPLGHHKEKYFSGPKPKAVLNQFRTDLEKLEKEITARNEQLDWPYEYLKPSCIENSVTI
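Purified human 12hLO (150 nM final) in 25 mM Hepes, 0.01% Triton X-100, pH 7.0 was preincubated 15 min at room temperature with compound. Then 40 uM arachidonic acid was added, 30 min. Hydroperoxide was read by Fe-XO absorbance ratio 573/405 nm.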
The depositor's hits bear a star; i = inactive; ? = inconclusive; / = no result given; [ ] = another dose, or the depositor's remark. Unless noted, calls follow the shape of the dose curve; as a rule, active = well fitted curve in the direction sought with a large enough effect; inconclusive = small, poorly fitted or top-dose-only effect, or another doubt; inactive = no such curve, though single readings can be large; an effect the other way counts as inactive or inconclusive. Unless noted, % is scaled to controls: 0 for no effect and ±100 for the full control effect.

SMILES | DT40 TDP1 CPT | DT40 TDP1 no CPT | HT1080-NT tox | IL-1B inflam inh | HT1080 IDH1KD tx | 12-LOX inh
Cc1onc(-c2ccccc2Cl)c1C(=O)N1CCN(S(=O)(=O)c2c(F)cccc2F)CC1 | / | / | / | / | / | 8.3%
COC(=O)c1ccc(Oc2c(C)oc3cc(OCc4ccccc4F)ccc3c2=O)cc1 | / | / | / | / | / | -8.4%
COc1ccc(CCCN2C(=O)O[C@@H]3CN(C(=O)C4CCOCC4)C[C@@H]32)cc1 | / | / | / | / | / | 69.0%
Cc1cc(C)cc(Cn2ncc(Cl)c(Cl)c2=O)c1 | 8.2µM* | 11.6µM* | -26.7% | -119.7* | 16.4µM* | -20.5%
CCOC(=O)N1CCN(Cc2nc3cc(NC(=O)c4cccc(C)c4)ccc3n2C(C)C)CC1 | 0.92µM* | 0.731µM* | / | / | / | 81.8%
O=S(=O)(NCCc1csc2nc(-c3ccc(Cl)cc3)nn12)c1ccc2c(c1)OCCO2 | 14.6µM* | 9.2µM* | / | / | / | -18.7%
O=C(NCCc1ccccc1)c1ccc(=O)oc1 | -15.3% | -13.8% | 19.7% | -7.5 | 9.4% | 0.2%
Cc1ccc(CCNC(=O)c2ccc3c(c2)N(C)C2CCCCN2C3=O)cc1 (stereo unspecified) | / | / | / | / | / | -11.2%
Cc1sc(NC(=O)c2ccco2)c(CN2CCN(c3ccc(F)cc3)CC2)c1C | 20.6µM* | 11.6µM* | -2.2% | -3.5 | -12.6% | -24.5%
COc1ccc(OC)c(C2=NOC(C(=O)NCCN3CCOCC3)C2)c1 (stereo unspecified) | 2.8% | -3.7% | -0.3%[9.24 µM] | -0.1 | -0.7% | -4.9%
Clc1ccccc1-c1nnc(-c2ccc3c(c2)OCO3)o1 | ? | ? | -12.3% | 14.8 | -3.7% | -14.8%
O=C(CCCc1ccccc1)N1CCC2(CC1)CC(N(Cc1ccccc1)C1CC1)CCO2 (stereo unspecified) | / | / | / | / | / | 0.0%
Cc1ccc(S(=O)(=O)/N=C(/Nc2ccc([N+](=O)[O-])cc2[N+](=O)[O-])c2ccccc2)cc1 | ? | ? | -17.0% | -66.7* | 0.2% | ?
CCOC(=O)c1cccc(N2C(N)=NC(N)=NC2(C)C)c1 | -22.6% | 4.11µM* | ? | 0.0 | ? | 14.6%
Cc1csc(NC(=O)C2CCCN(S(=O)(=O)c3ccc(Br)s3)C2)n1 (stereo unspecified) | 16.4µM* | 18.4µM* | -14.0% | -14.3 | -15.0% | 1.1%
CCOC(=O)c1[nH]c2ccccc2c1NC(=O)c1ccccc1OCC | 0.651µM* | 0.731µM* | / | / | / | -28.0%
O=C(CSc1cccc[n+]1[O-])Nc1cc([N+](=O)[O-])ccc1Cl | 2.7% | -3.5% | 21.9% | 24.9 | 13.7% | -6.5%
Cc1ccc(CN2CCCn3nc(C(=O)NCc4cc(C)ccc4C)cc3C2=O)cc1 | 14.6µM* | 16.4µM* | / | / | / | 0.1%
COc1ccccc1NC(=O)CN1C(=O)C(C)(C)c2ccccc21 | -13.2% | -26.9% | / | / | / | -9.3%
COc1ccccc1CCNC(=O)CCc1c(C)c2cc3c(C)coc3c(C)c2oc1=O | ? | ? | / | / | / | -19.8%
COc1ccccc1NC(=O)C1=C(C)Nc2nc(-c3ccc(F)cc3)nn2C1c1ccccn1 (stereo unspecified) | / | / | / | / | / | -6.3%
Cc1ccc(-c2noc(CCC(=O)NC3CCCc4ccccc43)n2)cc1 (stereo unspecified) | 9.2µM* | 2.31µM* | -26.6% | -12.2 | -22.9% | 0.0%
Cc1ccc(C(=O)Nc2c(C)cc(C)c3cccnc23)cc1 | ? | 16.4µM* | 5.5% | 7.4 | -5.0% | 12.5%
COCCCn1c(SCC(=O)c2ccccc2)nc2ccccc2c1=O | ? | 23.1µM* | -18.1% | -11.4 | -0.6% | 1.6%
O=S(=O)(c1cccs1)N1CCN(c2ccnc3cc(Cl)ccc23)CC1 | 13µM* | 23.1µM* | ? | / | ? | 20.2%
SMILES | DT40 TDP1 CPT | DT40 TDP1 no CPT | HT1080-NT tox | IL-1B inflam inh | HT1080 IDH1KD tx | 12-LOX inh
Cc1cc(N(C)/N=C/c2ccccc2O)nc(-c2ccccc2O)n1 | 5.8µM* | 4.11µM* | 5.8% | 30.1 | 20.9% | 0.9%
O=C(CN(c1ccccc1)S(=O)(=O)c1ccccc1)NCCSCc1ccco1 | -18.9% | -27.1% | 2.9% | -5.0 | -2.4% | 0.0%
CN(C)CCNC(=O)c1cccc(-c2cnc3c(NC=O)cc(-c4cccs4)cn23)c1 | ? | ? | ? | -10.2 | ? | -3.2%
CCn1cnc2c1c(=O)n(CC(=O)Nc1cccc(OC)c1)c(=O)n2Cc1ccccc1 | / | / | / | / | / | -24.8%
CS(=O)(=O)N1CCN(C2CCNCC2)C(=O)C1 | / | / | / | / | / | -0.6%[6.33 µM]
COc1ccccc1NC(=O)Cn1nc(-c2ccncc2)nc1SCC(=O)NC1CCCC1 | 13µM* | 14.6µM* | -26.8% | 16.9 | -14.7% | 101.4%
COC(=O)c1c(-c2cccs2)csc1NC(=O)c1cccnc1 | 16.4µM* | 14.6µM* | -8.4% | -65.3* | -2.3% | ?
Fc1cccc(NC(=S)NCCc2ccccc2)c1 | ? | 20.6µM* | -7.3% | -10.2 | -23.9% | ?
C[N+](C)(C#CCc1ccccc1)C/C(Cl)=C(\Cl)c1ccccc1 | / | / | / | / | / | 0.0%
CCOC(=O)c1cc(-c2ccc(Cl)cc2)nc2c1c(C)nn2CCC#N | ? | ? | 2.7% | ? | 1.9% | 3.3%
O=[N+]([O-])c1cc(-n2cnnn2)ccc1N1CCC(Cc2ccccc2)CC1 | 23.1µM* | 9.2µM* | -3.3% | -23.7 | -14.5% | -21.8%
COc1cccc(NC(=O)c2ccc3c(c2)NC(C)(CNc2ccccc2)CO3)c1 (stereo unspecified) | / | / | / | / | / | -9.0%[176 µM]
C/C(=N\NC(N)=S)C1(C)CCCCC1 | ? | 13µM* | 11.8% | -2.0 | 12.8% | ?
